Bioassay records deposited in PubChem by National Center for Advancing Translational Sciences (NCATS).
Sm TGR inh: S. mansoni TGR enzyme inhibition | Q962Y6 | purified TGR, DTNB reduction, TNB absorbance 405 nm | Potency, µM (highest dose often 114 µM), for the others: top-dose activity change, negative = inhibition, hits mostly inhibitors | 3% of 360,000 active | AID 485364; note: % is set by controls: 0 for no effect and ±100 for the full control effect; nearly all actives have a fitted effect of over 60% in size
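TGR 20 nM + NADPH 100 uM (dispensed conc.), cpd preinc 15 min RT; start with NADPH (500 uM addition) then DTNB (15 mM addition). Kinetic TNB absorbance, 405 nm filter. Four-parameter Hill fit across titration.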
TbPYK inhibitor: inhibitors of Trypanosoma brucei pyruvate kinase | Q57TT1 | TbPYK enzyme, Kinase-Glo Plus ATP luminescence, 45 min | 0.12% of 410,000 active | Potency, µM (doses to about 76.8 µM), inactives show top-dose activity, negative = inhibition, hits mostly inhibitors; note: % is set by controls: 0 for no effect and ±100 for the full control effect; nearly all actives have a fitted effect of over 50% in size
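TbPYK + substrate in 50 mM TEA pH 7.2, 100 mM KCl, 10 mM MgCl2, 0.05% BSA, 0.01% Tween-20; cpd pinned; ADP 130 uM final; 45 min RT; Kinase-Glo Plus 10 min; luminescence endpoint.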
Giardia FBPA inh-1: blocks Giardia fructose-bisphosphate aldolase activity; purified Giardia FBPA; Potency, µM (top dose mostly 59.6 µM), without a hit: at the highest dose activity, negative = inhibition, actives largely listed as inhibitors; 0.71% of 290,000 active; AID 2451; note: % is set by controls: 0 for no effect and ±100 for the full control effect; nearly all actives have a fitted effect of over 55% in size
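Giardia FBPA (40 nM reagent) was preincubated 10 min at RT with compound (up to 57.5 uM final), then substrate plus GAPDH/TPI/NAD/arsenate coupling system with diaphorase/resazurin was added; resorufin fluorescence (525/598 nm) was read after 20 min.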
RE007 growth inh: less growth of the S. pombe RE007 Vpr strain. Potency, µM (top dose mostly 92.2 µM), for the others: at the highest dose activity change, negative = less growth, usual class: inhibitors. S. pombe RE007 Vpr strain, BacTiter-Glo ATP luminescence, 24 h. AID 651644. 0.21% of 360,000 active; active = well fitted falling curve with a large enough effect; inconclusive = small, poorly fitted or top-dose-only effect; inactive = no such curve, though single readings can be large or run the other way; note: % is set by controls: 0 for no effect and ±100 for the full control effect; nearly all actives have a fitted effect of over 50% in size
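Fission yeast strain RE007, carrying one chromosomally integrated HIV-1 vpr copy, was seeded at OD 0.01 in PMG+AL medium with 23 nL pinned compound. After 24 h at 30 °C and 99% humidity, viability was read by BacTiter-Glo luminescence.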
LmPK inh: inhibitors of Leishmania mexicana pyruvate kinase; purified LmPK, Kinase-Glo ATP luminescence, 1 h; Q27686; AID 1721; Potency, µM (highest dose often 57.5 µM), for inactives: top-dose activity change, negative = inhibition, most hits filed as inhibitors; 0.37% of 290,000 active; note: % is set by controls: 0 for no effect and ±100 for the full control effect
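Screened at intermediate enzyme activity to detect both inhibitors and activators: LmPK at 0.1 nM, with a 0.5 nM enzyme column as activation reference. PEP 0.5 mM, ADP 0.1 mM; ATP detected by luminescence after 1 h.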
NS1 function inh: inhibitors of influenza NS1 protein function; Potency, µM (doses to about 46.1 µM), for inactives: at the top dose activity, positive = more growth; 0.4% of 270,000 active; AID 2326; calls by dose curve; note: actives are rising curves; nearly all actives have a fitted effect of over 50% in size
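S. cerevisiae expressing influenza A NS1, grown in glucose, washed, then diluted 1:100 into pH 6.0 -URA galactose medium with 23 nl compound. Growth recovery read as OD600; NS1-free strain serves as control.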
Giardia growth: Giardia lamblia growth inhibition | shares compounds with Giardia FBPA inh-1 | Giardia lamblia trophozoite growth inhibition | Potency, µM (doses to about 57.5 µM), for inactives: at the highest dose activity change, negative = inhibition, most hits filed as inhibitors | 5% of 1,500 active | AID 2785;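 note: trophozoites exposed to compound for 48 h at 37 °C; % is set by controls: 0 for no effect and ±100 for the full control effect; nearly all actives have a fitted effect of over 70% in size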
Mammal cell tox: mammalian cytotoxicity of Giardia aldolase inhibitor hits. mammalian cell viability counter-screen, qHTS. 4% of 1,500 active. Potency, µM (highest dose often 57.5 µM), for the others: top-dose viability change, negative = toxicity, hits mostly inhibitors. shares compounds with Giardia FBPA inh-1;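 note: Chinese hamster ovary cells used as mammalian cytotoxicity surrogate; viability measured as cellular ATP by luminescence; compound exposure lasted 48 h before reading; % is set by controls: 0 for no effect and ±100 for the full control effect; nearly all actives have a fitted effect of over 60% in size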
Giardia FBPA inh-2: confirmation of Giardia fructose-bisphosphate aldolase inhibitors. shares compounds with Giardia FBPA inh-1. purified Giardia aldolase enzyme activity, qHTS. Potency, µM (series often up to 57.5 µM), for the others: at the top dose activity change, negative = inhibition, actives largely listed as inhibitors. 5% of 1,500 active. AID 2787; note: % is set by controls: 0 for no effect and ±100 for the full control effect; nearly all actives have a fitted effect of over 45% in size
Rabbit aldolase: rabbit FBP aldolase inhibition by Giardia aldolase hits; shares compounds with Giardia FBPA inh-1; Rabbit muscle FBPA enzyme inhibition, selectivity counter-screen; 4% of 1,500 active; Potency, µM (doses to about 57.5 µM), for inactives: top-dose activity, negative = inhibition, hits mostly inhibitors; AID 2794; note: % is set by controls: 0 for no effect and ±100 for the full control effect; nearly all actives have a fitted effect of over 60% in size
Target sequence (P00883 whole entry, looked up): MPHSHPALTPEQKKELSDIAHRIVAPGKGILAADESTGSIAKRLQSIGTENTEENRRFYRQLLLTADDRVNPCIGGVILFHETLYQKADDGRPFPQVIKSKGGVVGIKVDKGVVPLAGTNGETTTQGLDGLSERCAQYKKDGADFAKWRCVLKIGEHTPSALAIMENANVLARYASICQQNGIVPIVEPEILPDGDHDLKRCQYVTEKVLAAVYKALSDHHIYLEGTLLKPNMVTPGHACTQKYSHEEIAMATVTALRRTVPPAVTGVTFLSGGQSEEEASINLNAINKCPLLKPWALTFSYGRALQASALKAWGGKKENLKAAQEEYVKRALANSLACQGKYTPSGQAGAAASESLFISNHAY
GAPDH coupling: GAPDH inhibition flagged for Giardia aldolase hits. shares compounds with Giardia FBPA inh-1. GAPDH coupling enzyme counterscreen, biochemical, qHTS. 6% of 1,500 active. Potency, µM (highest dose often 57.5 µM), for inactives: top-dose activity change, negative = inhibition, most hits filed as inhibitors; note: % is set by controls: 0 for no effect and ±100 for the full control effect; nearly all actives have a fitted effect of over 55% in size
Starred values were filed as active, the others as inactive; [ ] = another dose, or the depositor's remark. This is a sample that favours compounds with a hit; in the whole collection about 3.5% have one here. Unless noted, calls come from the whole dose curve; as a rule, active = well fitted curve in the direction sought with a large enough effect; inconclusive = small, poorly fitted or top-dose-only effect, or another doubt; inactive = no such curve, though single readings can be large; an effect the other way counts as inactive or inconclusive. Potency is the fitted concentration of half-maximal effect.

Results for CCCC1O[C@@H]2C[C@H]3[C@@H]4CCC5=CC(=O)C=C[C@]5(C)C4[C@@H](O)C[C@]3(C)[C@]2(C(=O)CO)O1 (stereo not given in full) ?
Giardia FBPA inh-1: -2%; NS1 function inh: -13%

What do the screens show for `CCOc1ccc(/C(CCC(=O)O)=N/NC(=S)NC(C)C)cc1`?
Sm TGR inh: -3%; TbPYK inhibitor: -12%; Giardia FBPA inh-1: 16µM*; RE007 growth inh: 10%; LmPK inh: 1%; Giardia growth: -16%; Mammal cell tox: 18%; Giardia FBPA inh-2: 4%; Rabbit aldolase: 15%; GAPDH coupling: 10%

How did C=C(C(C)=O)C(O)c1ccc(Cl)cc1 (stereo not given) do in these assays?
Giardia FBPA inh-1: -1%

Results for CN(C)S(=O)(=O)c1ccc(C(=O)Nc2nnc(-c3ccco3)o2)cc1 ?
Sm TGR inh: 0%; TbPYK inhibitor: 4%; Giardia FBPA inh-1: 6.3µM*; RE007 growth inh: 5%; LmPK inh: 0%; Giardia growth: 8%[38.3 µM]; Mammal cell tox: -17%; Giardia FBPA inh-2: 2%; Rabbit aldolase: 1%; GAPDH coupling: -8%

How did CCOc1cc(C=O)cc(N=Nc2cccc([N+](=O)[O-])c2)c1O do in these assays?
Sm TGR inh: inconclusive; TbPYK inhibitor: -4%; Giardia FBPA inh-1: 13µM*; RE007 growth inh: -19%; LmPK inh: -6%; NS1 function inh: 15%; Giardia growth: inconclusive; Mammal cell tox: 1%; Giardia FBPA inh-2: -19%; Rabbit aldolase: -11%; GAPDH coupling: -1%

What do the screens show for `CCCCC(CC)CNC(=O)c1ccc2c(=O)n(CCOC)c(=O)[nH]c2c1` (stereo not given)?
Sm TGR inh: -6%; TbPYK inhibitor: -1%

How did CC(=O)N1CCc2ccc(C(=O)CN3CCN(c4cccc(C)c4C)CC3)cc21 do in these assays?
Sm TGR inh: inconclusive; Giardia FBPA inh-1: -1%; LmPK inh: 2%; NS1 function inh: 5%

What do the screens show for `COc1ccc(S(=O)(=O)n2nc(OC(=O)c3ccccc3)cc2N)cc1`?
Sm TGR inh: -28%; TbPYK inhibitor: 4%; Giardia FBPA inh-1: 14%; RE007 growth inh: 1%; LmPK inh: 2%; NS1 function inh: -35%

How did COC(=O)C1Cc2c([nH]c3ccccc23)C2CCC(=O)N12 (stereo not given) do in these assays?
TbPYK inhibitor: 2%; RE007 growth inh: 1%

What do the screens show for `Oc1ccc(-c2cn3c(n2)SCC3)cc1`?
Sm TGR inh: 1%; TbPYK inhibitor: -10%; Giardia FBPA inh-1: -1%; RE007 growth inh: 1%; LmPK inh: -3%; NS1 function inh: -3%

What do the screens show for `Cc1cc(C)cc(N2C(=O)CC(c3ccc(C(F)(F)F)cc3)C3=C2COC3=O)c1` (stereo not given)?
Sm TGR inh: -1%; TbPYK inhibitor: 2%
